Measured values published in PubChem BioAssay (NCI).
This is part of a sample that, as a whole, favours compounds with a hit. Of some 83,000 tested, about 20% had one in any assay.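 Compound tested at a single concentration for 48 hours in 96-well plates; a percent growth value below 10 was scored as active.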 Calls of active or inactive are those of the source.

Key:
Experiment in all cases: NCI-60 one-dose screen, 48 h (100 = growth as untreated, 0 = no growth, -100 = all killed)
Details in all cases: 10 µM unless noted
EKVX NSCLC = system: EKVX NSCLC
SN12C renal = system: SN12C renal
UO-31 renal = system: UO-31 renal
TK-10 renal = system: TK-10 renal
ACHN renal = system: ACHN renal
CAKI-1 renal = system: CAKI-1 renal
A498 renal = system: A498 renal
CCRF-CEM leukemia = system: CCRF-CEM leukemia
RPMI-8226 leukemia = system: RPMI-8226 leukemia
OVCAR-8 ovarian = system: OVCAR-8 ovarian
OVCAR-5 ovarian = system: OVCAR-5 ovarian
OVCAR-4 ovarian = system: OVCAR-4 ovarian
SK-OV-3 ovarian = system: SK-OV-3 ovarian
IGROV1 ovarian = system: IGROV1 ovarian
OVCAR-3 ovarian = system: OVCAR-3 ovarian
HS 578T breast = system: HS 578T breast
NCI/ADR-RES ovarian = system: NCI/ADR-RES ovarian
T-47D breast = system: T-47D breast
MOLT-4 leukemia = system: MOLT-4 leukemia
SR leukemia = system: SR leukemia

Measured: growth

CCCCCCC/C(=N\N=C(N)N)c1ccc(O)cc1
inactive: EKVX NSCLC 55.1% | SN12C renal 39.6% | UO-31 renal 42.8% | TK-10 renal 67.5% | ACHN renal 47.6% | CAKI-1 renal 66.5% | A498 renal 46.6% | CCRF-CEM leukemia 39.7% | RPMI-8226 leukemia 11% | OVCAR-8 ovarian 60.4% | OVCAR-5 ovarian 58.3% | OVCAR-4 ovarian 36.2% | SK-OV-3 ovarian 46.8% | IGROV1 ovarian 33.6% | OVCAR-3 ovarian 35.8% | HS 578T breast 57.3% | NCI/ADR-RES ovarian 69.9%
active: T-47D breast -31.6%

O=C(Nc1ccc(Nc2ccncc2)cc1)c1ccc(Nc2ccnc3ccc([N+](=O)[O-])cc23)cc1[N+](=O)[O-]
active: HS 578T breast -5.48%
inactive: EKVX NSCLC 50% | SN12C renal 68% | UO-31 renal 52.8% | TK-10 renal 102% | ACHN renal 65.9% | CAKI-1 renal 89.3% | A498 renal 120% | CCRF-CEM leukemia 98.8% | MOLT-4 leukemia 109% | RPMI-8226 leukemia 77.8% | OVCAR-8 ovarian 44.4% | OVCAR-4 ovarian 91.1% | SK-OV-3 ovarian 82.8% | OVCAR-3 ovarian 98.1% | NCI/ADR-RES ovarian 52% | T-47D breast 62.2%

CCn1c2ccccc2c2ccc(C(C)=O)cc21
inactive: EKVX NSCLC 99.2% | SN12C renal 114% | UO-31 renal 106% | TK-10 renal 105% | ACHN renal 98.1% | CAKI-1 renal 94.1% | A498 renal 83.8% | MOLT-4 leukemia 96.8% | SR leukemia 97.8% | OVCAR-8 ovarian 104% | OVCAR-5 ovarian 89.9% | OVCAR-4 ovarian 96.7% | SK-OV-3 ovarian 111% | IGROV1 ovarian 111% | OVCAR-3 ovarian 112% | HS 578T breast 144% | NCI/ADR-RES ovarian 101% | T-47D breast 96.6%

NC(=O)c1ccccc1NC(=O)c1ccccc1Cl
inactive: EKVX NSCLC 103% | SN12C renal 101% | UO-31 renal 82.8% | TK-10 renal 141% | ACHN renal 104% | CAKI-1 renal 98.3% | A498 renal 98.3% | CCRF-CEM leukemia 97.3% | RPMI-8226 leukemia 85% | OVCAR-8 ovarian 99.4% | OVCAR-5 ovarian 108% | OVCAR-4 ovarian 98.3% | SK-OV-3 ovarian 107% | IGROV1 ovarian 96% | OVCAR-3 ovarian 109% | HS 578T breast 108% | NCI/ADR-RES ovarian 115% | T-47D breast 96.4%
active: SR leukemia -9.77%

COc1ccc(C(=O)COc2cccc(/C=C3\Oc4ccc5ccccc5c4C3=O)c2)cc1
active: UO-31 renal -54.4%
inactive: EKVX NSCLC 89.6% | SN12C renal 75% | TK-10 renal 90.1% | ACHN renal 97.5% | CAKI-1 renal 27.6% | A498 renal 139% | MOLT-4 leukemia 18.9% | SR leukemia 15.9% | OVCAR-8 ovarian 70.1% | OVCAR-5 ovarian 103% | OVCAR-4 ovarian 94.9% | SK-OV-3 ovarian 99.5% | OVCAR-3 ovarian 72.4% | HS 578T breast 93.3% | NCI/ADR-RES ovarian 96.4% | T-47D breast 37.9%

CC(=O)c1nc2ccccc2n1CCn1cc(CC(N)C(=O)O)c2ccccc21 (stereo not given)
inactive: EKVX NSCLC 82.4% | SN12C renal 93.7% | UO-31 renal 69.4% | TK-10 renal 102% | ACHN renal 96.9% | CAKI-1 renal 95.9% | A498 renal 116% | CCRF-CEM leukemia 82.9% | SR leukemia 90.7% | RPMI-8226 leukemia 90% | OVCAR-8 ovarian 99% | OVCAR-5 ovarian 96.9% | OVCAR-4 ovarian 98.8% | SK-OV-3 ovarian 108% | IGROV1 ovarian 99.1% | OVCAR-3 ovarian 108% | HS 578T breast 109% | NCI/ADR-RES ovarian 97.5% | T-47D breast 106%

COc1cccc(CCC2C(=O)CCCC2=O)c1
inactive: EKVX NSCLC 116% | SN12C renal 106% | UO-31 renal 84.3% | TK-10 renal 115% | ACHN renal 103% | CAKI-1 renal 106% | A498 renal 131% | CCRF-CEM leukemia 102% | SR leukemia 99.1% | OVCAR-8 ovarian 116% | OVCAR-5 ovarian 103% | OVCAR-4 ovarian 124% | SK-OV-3 ovarian 102% | IGROV1 ovarian 111% | OVCAR-3 ovarian 99.9% | NCI/ADR-RES ovarian 110% | T-47D breast 97.4%

Nc1c2ccccc2nc2ccccc12 (tested in a mixture with another compound)
inactive: EKVX NSCLC 22.6% | SN12C renal 20.1% | UO-31 renal 14.9% | TK-10 renal 15.5% | CAKI-1 renal 20.2% | CCRF-CEM leukemia 26.2% | MOLT-4 leukemia 15.4% | OVCAR-4 ovarian 19% | SK-OV-3 ovarian 32.6% | IGROV1 ovarian 22.9% | OVCAR-3 ovarian 32.6% | HS 578T breast 42.9% | NCI/ADR-RES ovarian 19.4% | T-47D breast 28.9%
active: ACHN renal 8.26% | A498 renal 0.179% | RPMI-8226 leukemia 7.88% | OVCAR-8 ovarian 4.39%

Cc1ccccc1NC(=O)c1cc2ccccc2cc1O
active: UO-31 renal -8.7% | OVCAR-3 ovarian -10.2%
inactive: EKVX NSCLC 43.8% | SN12C renal 30.2% | TK-10 renal 60.1% | ACHN renal 34% | CAKI-1 renal 41.4% | A498 renal 43% | MOLT-4 leukemia 14.2% | OVCAR-8 ovarian 60% | OVCAR-5 ovarian 77.9% | OVCAR-4 ovarian 56.1% | SK-OV-3 ovarian 61.1% | IGROV1 ovarian 30.2% | NCI/ADR-RES ovarian 27.8% | T-47D breast 49.9%

COc1cccc2c1C(=O)c1c(O)c3c(c(O)c1C2=O)C[C@@](O)(/C(C)=N/NC(=O)c1cccc([N+](=O)[O-])c1)C[C@@H]3OC1CC(N)C(O)C(C)O1 (stereo not given in full)
active: EKVX NSCLC -6.35% | SN12C renal -9.27% | UO-31 renal -17% | TK-10 renal -33.8% | ACHN renal -62.6% | CAKI-1 renal -47.4% | A498 renal -58.6% | MOLT-4 leukemia -39% | RPMI-8226 leukemia -55.6% | OVCAR-8 ovarian -6.79% | OVCAR-4 ovarian -17.3% | SK-OV-3 ovarian -29.7% | OVCAR-3 ovarian -40.7% | HS 578T breast -12.3% | T-47D breast -28.9%
inactive: NCI/ADR-RES ovarian 58.3%

Cc1ccc(NC(=O)CSc2nnc3n(Cc4ccccc4)c(=O)c4c(C)c(C(N)=O)sc4n23)cc1
inactive: EKVX NSCLC 91.7% | SN12C renal 58.5% | UO-31 renal 81.9% | ACHN renal 75.6% | CAKI-1 renal 91.7% | OVCAR-5 ovarian 75.8% | IGROV1 ovarian 50.8% | NCI/ADR-RES ovarian 92.8%
active: TK-10 renal -24.4% | A498 renal 6.08% | OVCAR-4 ovarian -62.3% | SK-OV-3 ovarian -7.67% | OVCAR-3 ovarian 9.55% | HS 578T breast 6.99% | T-47D breast -19.7%

COC(=O)[C@]1(C(C)C)N[C@H](c2cn(-c3ccccc3)nc2-c2ccccc2)[C@@H]2C(=O)N(c3ccc(Cl)cc3)C(=O)[C@@H]21
inactive: EKVX NSCLC 102% | SN12C renal 97.3% | UO-31 renal 59.5% | TK-10 renal 113% | ACHN renal 93.9% | CAKI-1 renal 77.5% | A498 renal 107% | OVCAR-5 ovarian 101% | OVCAR-4 ovarian 117% | SK-OV-3 ovarian 92.7% | IGROV1 ovarian 103% | OVCAR-3 ovarian 89.1% | HS 578T breast 117% | NCI/ADR-RES ovarian 90.3% | T-47D breast 93.6%

Cc1c(C(N)=O)sc2c1c(=O)n(Cc1ccccc1)c1nnc(S(=O)(=O)CC(=O)Nc3ccc(Cl)cc3)n21
inactive: EKVX NSCLC 43.6% | SN12C renal 56% | UO-31 renal 87% | TK-10 renal 18% | ACHN renal 10.1% | CAKI-1 renal 68.2% | A498 renal 22.6% | OVCAR-5 ovarian 82.7% | SK-OV-3 ovarian 18.7% | IGROV1 ovarian 40% | HS 578T breast 17.8% | NCI/ADR-RES ovarian 108% | T-47D breast 21.8%
active: OVCAR-3 ovarian 5.69%

C=CCCCCCCCCC(=O)[O][Sn]([CH2]CCC)([CH2]CCC)[CH2]CCC
active: EKVX NSCLC -55.1% | SN12C renal -82% | UO-31 renal -88.7% | TK-10 renal -92.2% | ACHN renal -99.6% | CAKI-1 renal -89.4% | A498 renal -97.3% | SR leukemia 8.68% | RPMI-8226 leukemia -27.3% | OVCAR-8 ovarian -74.2% | OVCAR-5 ovarian -89.4% | OVCAR-4 ovarian -96.7% | SK-OV-3 ovarian -98.8% | IGROV1 ovarian -72.9% | OVCAR-3 ovarian -97.9% | HS 578T breast -46.4% | NCI/ADR-RES ovarian -90.3% | T-47D breast -71.5%

NC(=Nc1ccccc1)SCCCCSC(N)=Nc1ccccc1
inactive: EKVX NSCLC 80.4% | SN12C renal 87% | UO-31 renal 31% | TK-10 renal 97.3% | ACHN renal 75.4% | CAKI-1 renal 74.2% | A498 renal 82.3% | MOLT-4 leukemia 70.3% | OVCAR-8 ovarian 83.7% | OVCAR-5 ovarian 83.3% | OVCAR-4 ovarian 77.3% | SK-OV-3 ovarian 108% | IGROV1 ovarian 75.3% | OVCAR-3 ovarian 72% | NCI/ADR-RES ovarian 66.3% | T-47D breast 62.2%

Cc1nn(-c2ccc(Cl)cc2)c2nc3c(nc12)C(=O)C(=O)c1ccccc1-3
inactive: EKVX NSCLC 64% | SN12C renal 78.7% | UO-31 renal 59.8% | TK-10 renal 144% | ACHN renal 81.2% | CAKI-1 renal 69.8% | A498 renal 59.4% | OVCAR-5 ovarian 95.9% | OVCAR-4 ovarian 48.4% | SK-OV-3 ovarian 93.8% | IGROV1 ovarian 59.1% | HS 578T breast 61.3% | NCI/ADR-RES ovarian 76.5% | T-47D breast 67.6%
active: OVCAR-3 ovarian 2.92%

c1ccc2cc(C[n+]3ccn(CCCCCCCn4cc[n+](Cc5ccc6ccccc6c5)c4)c3)ccc2c1
active: A498 renal -3.36%
inactive: EKVX NSCLC 27.9% | SN12C renal 24.2% | UO-31 renal 76.7% | TK-10 renal 70.6% | ACHN renal 60.2% | CAKI-1 renal 91.9% | MOLT-4 leukemia 56.1% | SR leukemia 50.9% | OVCAR-5 ovarian 48.2% | OVCAR-4 ovarian 37.3% | SK-OV-3 ovarian 36.1% | IGROV1 ovarian 27.5% | OVCAR-3 ovarian 44.4% | HS 578T breast 61.5% | NCI/ADR-RES ovarian 99.7% | T-47D breast 23.4%

CCOC(=O)C(Cc1ccccc1)(C(=O)OCC)C(Br)C(=O)c1ccccc1 (stereo not given)
inactive: EKVX NSCLC 88.8% | SN12C renal 88.7% | UO-31 renal 37.6% | TK-10 renal 69.2% | ACHN renal 44.3% | CAKI-1 renal 52% | A498 renal 82.4% | OVCAR-8 ovarian 81.4% | OVCAR-5 ovarian 98.1% | OVCAR-4 ovarian 39.8% | SK-OV-3 ovarian 92.2% | IGROV1 ovarian 75.1% | OVCAR-3 ovarian 61.3% | HS 578T breast 83.1% | NCI/ADR-RES ovarian 85.1%
